Assay results taken from PubChem BioAssay (NCATS).
Results filed as inconclusive are left out. The source made the active and inactive calls. Calls follow the shape of the dose curve; as a rule, active = well fitted inhibition curve with a large enough effect; inconclusive = small, poorly fitted or top-dose-only effect; inactive = flat fitted curve, though single readings scatter.

Tests used:
Assay in all cases: qHTS profiling for inhibitors of Plasmodium falciparum proliferation (AID 504749); also: nearly all actives have a fitted effect of over 60% in size
Settings in all cases: P. falciparum in erythrocytes, SYBR Green DNA, 72 h; series mostly up to 12.8 µM
[1] = tested on: CP260
Outline: (§1)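 Each compound contacts P. falciparum-infected red blood cells for 72 h at 37 C; lysis buffer (Tris, EDTA, saponin, Triton X, SYBR Green I) is added and fluorescence measured next morning; values normalized to controls.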

[2] = tested on: CP262
Outline: as §1

[3] = tested on: CP265
Outline: as §1

[4] = tested on: CP266
Outline: as §1

[5] = tested on: CP268
Outline: as §1

[6] = tested on: CP269
Outline: as §1

[7] = tested on: CP286
Outline: as §1

[8] = tested on: CP291
Outline: as §1

[9] = tested on: CP297
Outline: as §1

[10] = tested on: CP305
Outline: as §1

[11] = tested on: CP315
Outline: as §1

[12] = tested on: CP325
Outline: as §1

[13] = tested on: CP329
Outline: as §1

[14] = tested on: CP335
Outline: as §1

[15] = tested on: DFO2036
Outline: as §1

[16] = tested on: DIV14
Outline: as §1

[17] = tested on: DIV17
Outline: as §1

[18] = tested on: DIV30
Outline: as §1

[19] = tested on: Dd2
Outline: as §1

[20] = tested on: ECU
Outline: as §1

[21] = tested on: FAB9
Outline: as §1

[22] = tested on: GB4
Outline: as §1

[23] = tested on: HB3
Outline: as §1

[24] = tested on: ICS
Outline: as §1

[25] = tested on: JCK
Outline: as §1

[26] = tested on: N140
Outline: as §1

[27] = tested on: P93_24
Outline: as §1

[28] = tested on: P94_40
Outline: as §1

[29] = tested on: PAD
Outline: as §1

[30] = tested on: PC15
Outline: as §1

[31] = tested on: PC49
Outline: as §1

[32] = tested on: SC27B
Outline: as §1

[33] = tested on: TAB109
Outline: as §1

[34] = tested on: TAB113
Outline: as §1

[35] = tested on: TAB165
Outline: as §1

[36] = tested on: W2
Outline: as §1

Measured: Potency

CC[C@H]1NC(=O)c2cc(S(N)(=O)=O)c(Cl)cc2N1
inactive: all assays above
